Test results taken from PubChem BioAssay (NCI).
The panel holds about 79,000 compounds, 15% with a hit somewhere; the sample as a whole holds those more often. Unmarked numbers belong to inactive results. Active and inactive are the calls of the source. Cut-off read from the data, not from the text of the source: active = growth inhibition above about 70%; inactive = the rest.

Columns and labels:
[1] = NCI Yeast Anticancer Drug Screen. Data for the rad50 strain (AID 155);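 note: 0% = growth of vehicle-only cultures of the same strain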; conditions: S. cerevisiae rad50 strain growth inhibition, hits give high values
How it was run: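 DNA repair mutant yeast, compound exposure, growth read-out; inhibition is taken relative to vehicle.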

[2] = NCI Yeast Anticancer Drug Screen. Data for the mec2-1 strain (AID 157); conditions: S. cerevisiae mec2-1 strain, hits give high values
How it was run: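 Cells of the genetically defined mec2-1 yeast strain are incubated with test compound. Inhibition of growth is calculated against vehicle-treated controls.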

[3] = NCI Yeast Anticancer Drug Screen. Data for the sgs1 mgt1 strain (AID 161);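 note: 0% = growth of cultures given vehicle only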; conditions: S. cerevisiae sgs1 mgt1 strain, hits give high values
How it was run: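 Genetically altered yeast, compound exposure, growth inhibition relative to vehicle.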

[4] = NCI Yeast Anticancer Drug Screen. Data for the cln2 rad14 strain (AID 165);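 note: 0% = growth equal to vehicle treated cultures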; conditions: S. cerevisiae cln2 rad14 strain, hits give high values
How it was run: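 The screen exposed genetically defined yeast (cln2 rad14) to test compounds and scored growth inhibition relative to vehicle-treated controls.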

[5] = NCI Yeast Anticancer Drug Screen. Data for the bub3 strain (AID 167); conditions: S. cerevisiae bub3 mutant strain, hits give high values
How it was run: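 In this screen, a yeast mutant lacking normal mitotic checkpoint function is challenged with compound. Relative growth versus vehicle gives the inhibition value.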

[6] = NCI Yeast Anticancer Drug Screen. Data for the mlh1 rad18 strain (AID 175); conditions: S. cerevisiae mlh1 rad18 strain growth inhibition, hits give high values
How it was run: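 Compound-treated yeast growth, normalised to vehicle controls. Strain bears defined DNA repair mutations.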

[7] = at 5.0 µM (retest, dose inferred, filed as 0.5)
[8] = at 50.0 µM (retest, dose inferred, filed as 5.0)

| SMILES | growth inhibition [1, 7] | growth inhibition [1, 8] | growth inhibition ([1]; at 50.0 µM) | growth inhibition [2, 7] | growth inhibition [2, 8] | growth inhibition ([2]; at 50.0 µM) | growth inhibition [3, 7] | growth inhibition [3, 8] | growth inhibition ([3]; at 50.0 µM) | growth inhibition [4, 7] | growth inhibition [4, 8] | growth inhibition ([4]; at 50.0 µM) | growth inhibition [5, 7] | growth inhibition [5, 8] | growth inhibition ([5]; at 50.0 µM) | growth inhibition [6, 7] | growth inhibition [6, 8] | growth inhibition ([6]; at 50.0 µM) |
| --- | --- | --- | --- | --- | --- | --- | --- | --- | --- | --- | --- | --- | --- | --- | --- | --- | --- | --- |
| CC(C)(C)c1ccc(O)c(-c2ccccc2)c1 | -3% | 97% (active) | 99.2% (active) | -6% | 98% (active) | 99.7% (active) | -2% | 98% (active) | 99.5% (active) | -8% | 98% (active) | 97.2% (active) | 2% | 97% (active) | 99.2% (active) | -4% | 98% (active) | 66.5% |
| CC/C(=C(/CC)c1ccc(O)cc1)c1ccc(O)cc1 | 16% | 99% (active) | 99% (active) | 6% | 99% (active) | 98.8% (active) | 5% | 100% (active) | 99.1% (active) | 39% | 99% (active) | 98% (active) | 22% | 63% | 99.5% (active) | 13% | 97% (active) | 99.2% (active) |
| O=[N+]([O-])c1ccc(C(Br)c2ccc([N+](=O)[O-])cc2)cc1 | 42% | 97% (active) | 99.8% (active) | 29% | 100% (active) | 99.8% (active) | 65% | 100% (active) | 99.8% (active) | 22% | 99% (active) | 99.7% (active) | 15% | 100% (active) | 99.7% (active) | 54% | 99% (active) | 99.7% (active) |
| O=[N+]([O-])c1ccc2c(c1)Cc1ccccc1-2 | 15% | -11% | 63.5% | -10% | -25% | 9.35% | 8% | 5% | 25.2% | -2% | -20% | -13.5% | 0% | -59% | -17.2% | 20% | 2% | 67.2% |
| OCCOSCCO | 5% | -4% | -0.05% | 2% | -4% | -14.1% | -8% | -2% | 10.2% | 6% | 2% | 15.8% | 2% | 6% | -6.5% | 4% | -4% | -14.1% |
| O=C/C=C/c1ccc([N+](=O)[O-])cc1 | 24% | 98% (active) | 80.4% (active) | 49% | 100% (active) | 83.5% (active) | 18% | 98% (active) | 95.5% (active) | 8% | 98% (active) | 46.7% | 17% | 99% (active) | 95.3% (active) | 72% (active) | 99% (active) | 90.5% (active) |
| OC(Cc1cc(CC(O)(C(F)(F)F)C(F)(F)F)nc(CC(O)(C(F)(F)F)C(F)(F)F)c1)(C(F)(F)F)C(F)(F)F | 8% | 99% (active) | 99.5% (active) | 1% | 100% (active) | 99.5% (active) | -9% | 99% (active) | 99.4% (active) | 29% | 100% (active) | 97.8% (active) | -15% | 100% (active) | 99.3% (active) | 19% | 99% (active) | 99.5% (active) |
| O=C1C=Cc2ccccc2/C1=C/c1nc(-c2ccccc2)oc1O | -2% | 97% (active) | 89.5% (active) | -15% | 98% (active) | 91.8% (active) | 17% | 97% (active) | 49.5% | 2% | 97% (active) | 86.5% (active) | 0% | 98% (active) | 92.7% (active) | 5% | 97% (active) | 90% (active) |
| CN1CCC(CN2c3ccccc3Sc3ccccc32)C1 (stereo not given) | 2% | 16% | 38.5% | 2% | -27% | -22.9% | -8% | 11% | 21.1% | -17% | -1% | 51.2% | 26% | 6% | 19.4% | 11% | 16% | 32.2% |
| Cc1cc(N/N=C/c2ccccn2)nc2ccccc12 | 20% | 94% (active) | 88.7% (active) | 7% | 95% (active) | 92.3% (active) | 21% | 95% (active) | 89.8% (active) | 22% | 93% (active) | 83.9% (active) | 8% | 98% (active) | 85.7% (active) | 11% | 95% (active) | 90% (active) |
